Source: PubChem BioAssay (NCATS)
Inconclusive results are not listed. A number with no mark means an inactive call. Activity calls are given as the source filed them. The call rests on the fitted dose curve; in most records, active means well fitted cell-killing curve with a large enough effect; inconclusive means small, poorly fitted or top-dose-only effect; inactive means no such curve, though single readings can be large or run the other way.

Assay: qHTS of pediatric cancer cell lines to identify multiple opportunities for drug repurposing: Confirmatory screen for DAOY cells (AID 1347114); further: nearly all actives have a fitted effect of over 65% in size
Conditions: DAOY medulloblastoma cells viability, cytotoxicity qHTS; series mostly up to 45.9 µM
Description: Drug repurposing or repositioning has been offered as a strategy for drug development in oncology programs. This approach has special potential for childhood cancers and other rare or orphan diseases, where the expected return on new drug development has been a disincentive to pharmaceuticals.
In this project we exploit the poly-pharmacology of drugs to discover new indications via phenotypic screening of a panel of 19 well-characterized cell lines derived from solid tumors seen in children and adolescents. The goal is to identify approved drugs with previously unrecognized anticancer properties that has the potential to reveal new mechanisms and biological processes involved in carcinogenesis or drug resistance. We employed a titration-based paradigm (quantitative high-throughput screening or qHTS), where all compounds were tested at multiple concentrations for their effect on cell viability. Concentration-response curves (CRCs) were derived directly from the primary screen, and both potency and efficacy values were used to identify compounds with robust bioactivity profiles. We screened the NIH Chemical Genomics Center (NCGC) Pharmaceutical Collection (NPC) and Mechanism Interrogation Plate (MIPE) small molecule collections of approved and investigational compounds against these cell lines; and measured metabolically active cells after 48 hours of compound treatment as a proxy for cell viability.
Assay Submitter: Nathalia J. Martinez, National Center for Advancing Translational Sciences, National Institutes of Health, Rockville, MD, USA; email: natalia.martinez@nih.gov
[1] Shen, M et al. Quantitative high-throughput phenotypic screening of pediatric cancer cell lines identifies multiple opportunities for drug repurposing. Oncotarget 2017 Dec 19;9(4):4758-4772. PMID 29435139.
The cells were obtained from University of North Carolina (UNC), Pediatric Preclinical Testing Program (PPT), and Coriell Institute (CI).
qHTS cell viability assay:
Cells were assayed in growth media at a density of 500-1,000 cells/well. Five microliters of cells were dispensed into 1,536-well, white, solid-bottom, TC-treated plates (Greiner Bio One) using a multidrop dispenser and incubated at 37 degrees C, 5% CO2, under a humidified atmosphere for 5 hours. Twenty-three nanoliters of compounds and controls (neutral control DMSO or positive control bortezomib at final concentration of 2.3 µM) were subsequently transferred by Kalypsys pintool. For primary screens, the MIPE collection was tested at 11-point dilutions (final concentrations range from 0.78 nM to 46 µM) and the NPC collection at 8-point dilutions (final concentrations range from 0.59 nM to 46 µM). Compounds tested in follow-up screens were assayed at 11-point dilutions. Cells were incubated for 48 hours, followed by addition of 3 uL of CellTiter-Glo (Promega). After a 15 min incubation at room temperature, samples were analyzed for luminescence intensity using a ViewLux High-throughput CCD imager equipped with clear filters.
On the % scale 0 is the no-effect control and ±100 the full control effect; potency means the concentration at half of the fitted maximal effect.

SMILES	activity change, negative = cytotoxic	Potency
CCN[C@@H]1C[C@H](N)[C@@H](OC2OC(CN)=CCC2N)[C@H](O)[C@H]1O[C@H]1OC[C@](C)(O)[C@H](NC)[C@H]1O (stereo partly specified)	15.9% [at 0.556 µM]	
C=C[C@@]1(C)CC(=O)[C@]2(O)[C@@]3(C)[C@@H](O)CCC(C)(C)[C@@H]3[C@H](O)[C@H](OC(C)=O)[C@@]2(C)O1		inactive
NC(N)=NN=C(/C=C/c1ccc([N+](=O)[O-])o1)/C=C/c1ccc([N+](=O)[O-])o1		3290 nM (active)
COc1ccc(C(=O)c2ccccc2)c(O)c1		inactive
C[C@@]12C(=O)OC(=O)[C@]1(C)C1CCC2O1		2930 nM (active)
O=C(Oc1cccc2cccnc12)c1ccccc1		inactive
CCCCCCCCCCCCOCCOCCOCCOCCOCCOCCOCCOCCOCCO		14700 nM (active)
CN(C)C(=O)Nc1ccc(Cl)c(Cl)c1		inactive
CCCCCCCCCCC[C@@H](C[C@@H]1OC(=O)[C@H]1CCCCCC)OC(=O)[C@H](CC(C)C)NC=O		inactive
CCN1/C(=C/C=C/c2sc3ccccc3[n+]2CC)Sc2ccccc21		362 nM (active)
C[C@H]1O[C@@H](O[C@H]2CC[C@@]3(C)[C@H](CC[C@@H]4[C@@H]3C[C@@H](O)[C@]3(C)[C@@H](C5=CC(=O)OC5)CC[C@]43O)C2)C[C@H](O)[C@@H]1O[C@H]1C[C@H](O)[C@H](O[C@H]2C[C@H](O)[C@H](O[C@@H]3O[C@H](CO)[C@@H](O)[C@H](O)[C@H]3O)[C@@H](C)O2)[C@@H](C)O1		117 nM (active)
